Experiment [1] concerns STK33.
In experiment [2] the test system is STK36.
The subject of experiment [3] is TAOK1.
Experiment [4] has as its system TAOK3.
The subject of experiment [5] is TESK1.
Experiment [6] relates to TGFBR1.
Experiment [7] deals with T1, TIE2.
T1 construct: gene TEK

The test system of experiment [8] is TNIK.
Experiment [9] has as its system TNNI3K.
Experiment [10] has as its system T2, TRKA.
T2 construct: gene NTRK1

Usually Kd stands for a measure of binding affinity in units of concentration. A lower Kd goes with a tighter complex.

SMILES strings stand for the structures. Where only a bound is given, the exact number is not on record here.
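Note: kd values determined as follow-up on hits from a single-replicate KINOMEscan panel screen.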

In the case of `Cl.Cl.Cl.N#Cc1ccc(CCNc2nccc(-c3cccc(CN4CCNCC4)c3)n2)cc1` [GSK2137462], the Kd in experiment [1] was 3.9 µM.
`CS(=O)(=O)Cc1ccc(Nc2nccc(-c3c(-c4cccc(NC(=O)C5CCCCC5)c4)nn4ncccc34)n2)cc1` [GSK350559] gave a Kd in [2] of 0.067 µM.
Regarding `CNCc1ccc2nc(NC(=O)c3ccc(C(C)(C)C)cc3)cn2c1`, the Kd in [3] and in [4] was more than 10 µM each time.
In the case of `Cn1cncc1C(=O)NC1CCN(c2ccnc(Nc3ccc(F)cc3)n2)C1` (centres unmarked) [GSK1379717], the Kd in experiment [5] is more than 10 µM.
`COc1cccc(CNC(=O)NC2CCN(c3ccnc(Nc4ccc(F)cc4)n3)C2)c1` (centres unmarked) [GSK1379723] came in with a dissociation constant (Kd) in [5] of 9.8 µM.
With `COc1ccc2cc(-c3nc(-c4ccccc4C(C)C)[nH]c3-c3ccncc3)ccc2c1` [SB-660566], the results for the Kd in experiment [6] and in experiment [7] were 0.77 µM and 0.16 µM, respectively.
Turning to `Cc1nccc(-c2c(-c3ccc(F)cc3)ncn2CCCN2CCOCC2)n1.Cl` [SB-282975], the dissociation constant Kd in experiment [7] is more than 10 µM.
With `Nc1nccc(-c2c(-c3ccc(F)cc3)ncn2C2CCN(Cc3ccccc3)CC2)n1` [SB-219980], the affinity in [8], expressed as Kd, was 4.1 µM.
On the same count and under the same terms, under `NS(=O)(=O)c1cccc(N/C=C2\C(=O)Nc3ccc(S(=O)(=O)Cc4c(Cl)cccc4Cl)cc32)c1` [GSK398099] stands 0.33 µM.
`O=C(Nc1n[nH]c2nc(-c3cccs3)c(Br)cc12)C1CC1` [SB-735297] came in with a dissociation constant (Kd) in experiment [9] of more than 10 µM.
Consider `COC(=O)C(Cc1ccccc1)NC(=O)NC1CCN(c2ccnc(Nc3ccc(F)cc3)n2)C1` (centres unmarked) [GSK1379714], for which the dissociation constant Kd in experiment [10] stood at 1.5 µM.
In the case of `O=C(Nc1n[nH]c2cc(-c3ccsc3)ccc12)C1CC1` [SB-732932], the equilibrium dissociation constant (Kd) in [10] was 3.1 µM.

The values are drawn from article PMC5540273 (PLoS ONE, 2017).
